Experimental data taken from PubChem BioAssay (NCATS).
Values joined by “and” are separate entries in the source; they are usually repeats but may differ in a detail not shown here. Identical values can stand only once. Results filed as inconclusive are left out. Active and inactive are the calls of the source. Unless noted, calls come from the whole dose curve; as a rule, active = well fitted curve in the direction sought with a large enough effect; inconclusive = small, poorly fitted or top-dose-only effect, or another doubt; inactive = no such curve, though single readings can be large; an effect the other way counts as inactive or inconclusive.

How the values were obtained:
[1] = AP1 Signaling Pathway (AID 357; active = well fitted curve in either direction with a large enough effect, not every such curve was filed as active;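 note: ME-180 reporter cells stimulated with EGF at its EC50 level; % is set by controls: 0 for no effect and ±100 for the full control effect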); conditions: ME-180 AP-1-bla reporter, EGF-induced, beta-lactamase ratio, 5 h; at 7.69 µM (top of the series) unless noted
Summary of the method: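 Cells are seeded overnight, exposed to compound titrations and an EC50 level of EGF for 5 hours at 37 °C, then loaded with CCF4 dye for 2.5 hours. Beta-lactamase activity under the AP-1 element is read as a blue/green ratio.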

[2] = molecular target: Cytochrome P450 1A2 (Homo sapiens) (UniProt P05177); assay: p450-cyp1a2 (AID 410; calls by dose curve; note: potency is the fitted concentration of half-maximal effect;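 for activity change, negative = inhibition: -100% = full effect of reference inhibitor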); conditions: recombinant CYP1A2, luciferin-ME demethylation, luminescence; series mostly up to 11.4 µM
Chain of Cytochrome P450 1A2 (Homo sapiens) (P05177 whole entry, looked up): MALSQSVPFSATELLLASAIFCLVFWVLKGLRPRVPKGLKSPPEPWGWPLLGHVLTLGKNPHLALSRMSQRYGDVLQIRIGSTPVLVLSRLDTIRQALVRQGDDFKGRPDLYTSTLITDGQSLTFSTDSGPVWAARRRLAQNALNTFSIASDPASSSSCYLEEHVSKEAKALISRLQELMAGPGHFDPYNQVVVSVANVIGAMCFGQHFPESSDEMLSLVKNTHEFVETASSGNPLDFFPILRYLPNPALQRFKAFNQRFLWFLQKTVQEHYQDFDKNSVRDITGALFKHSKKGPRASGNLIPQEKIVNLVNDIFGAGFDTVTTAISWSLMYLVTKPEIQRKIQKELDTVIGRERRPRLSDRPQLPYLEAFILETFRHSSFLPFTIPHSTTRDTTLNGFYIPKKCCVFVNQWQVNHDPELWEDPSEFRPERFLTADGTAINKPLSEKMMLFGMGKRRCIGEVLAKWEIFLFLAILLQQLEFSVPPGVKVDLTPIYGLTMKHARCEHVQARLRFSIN
Summary of the method: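 Luminescent demethylation readout: Luciferin-ME (100uM, equal to Km) turned over by 20nM CYP1A2 for 60 min at room temperature after NADPH regeneration addition, following 10 min compound preincubation. Normalization used 57 uM furafylline as full inhibition.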

[3] = NFAT Signaling Pathway (AID 444; active = well fitted curve in either direction with a large enough effect, not every such curve was filed as active;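 note: carbachol stimulus at about its EC50 of 1 µM final; % is set by controls: 0 for no effect and ±100 for the full control effect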); conditions: Jurkat NFAT-bla M1, carbachol, beta-lactamase ratio, 5 h; at 7.69 µM (top of the series) unless noted
Summary of the method: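 Read-out: CCF4 FRET ratio (460 nm/530 nm) after 1 h RT dye loading, used for %activity and AC50 from titration series. Cells: Jurkat NFAT-β-lactamase/M1 line, treated with compound plus 1 uM carbachol for 5 h, 37 °C.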

[4] = Stat Signaling Pathway (AID 446; active = well fitted curve in either direction with a large enough effect, not every such curve was filed as active;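 note: ME-180 cervical cancer cells given 40 pM IL-6 alongside compound; SIE-controlled beta-lactamase reporter measured as 460/530 nm FRET emission ratio; % is set by controls: 0 for no effect and ±100 for the full control effect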); conditions: ME-180 (cervical carcinoma) SIE beta-lactamase reporter, IL-6 stimulated, 5 h; at 7.69 µM (top of the series) unless noted
Summary of the method: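 Emission at 460 and 530 nm (excitation 405 nm) reports SIE-controlled beta-lactamase in ME-180 cells. Cells received compound with 40 pM IL-6 for 5 hrs at 37 C; data scaled between 300 pM IL-6 and 125 nM JAK-inhibitor controls.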

[5] = molecular target: Glucocorticoid receptor (Homo sapiens) (UniProt P04150); assay: GR-GFP Redistribution (AID 450;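 active = compounds whose dose series gives a full or clear partial fitted curve of increased nuclear translocation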; note: potency is the fitted concentration of half-maximal effect); conditions: U2OS GR-GFP nuclear translocation, laser cytometry, 2 h
Chain of Glucocorticoid receptor (Homo sapiens) (P04150 whole entry, looked up, the tested form may be a part): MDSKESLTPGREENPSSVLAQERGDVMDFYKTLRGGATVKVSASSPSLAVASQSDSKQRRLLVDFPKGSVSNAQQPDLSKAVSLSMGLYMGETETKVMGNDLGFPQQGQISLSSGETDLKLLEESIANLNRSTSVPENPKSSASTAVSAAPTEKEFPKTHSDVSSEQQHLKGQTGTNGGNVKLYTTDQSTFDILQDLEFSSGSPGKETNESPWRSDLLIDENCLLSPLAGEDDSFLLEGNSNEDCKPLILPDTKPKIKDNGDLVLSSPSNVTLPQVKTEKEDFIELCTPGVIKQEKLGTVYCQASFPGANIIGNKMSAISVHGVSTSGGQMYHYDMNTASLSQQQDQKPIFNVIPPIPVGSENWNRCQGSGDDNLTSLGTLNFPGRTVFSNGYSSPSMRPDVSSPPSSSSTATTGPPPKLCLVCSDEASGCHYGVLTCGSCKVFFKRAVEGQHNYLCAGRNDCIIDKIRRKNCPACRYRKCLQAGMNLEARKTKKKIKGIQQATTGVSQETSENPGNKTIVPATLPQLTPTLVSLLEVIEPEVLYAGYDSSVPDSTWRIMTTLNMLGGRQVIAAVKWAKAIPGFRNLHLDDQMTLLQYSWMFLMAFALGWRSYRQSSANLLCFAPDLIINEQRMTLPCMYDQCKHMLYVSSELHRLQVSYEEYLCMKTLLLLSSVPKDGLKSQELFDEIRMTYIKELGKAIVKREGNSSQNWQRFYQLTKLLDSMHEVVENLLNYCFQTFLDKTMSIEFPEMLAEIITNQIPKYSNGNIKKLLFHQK

[6] = molecular target: Glucocorticoid receptor (Homo sapiens) (UniProt P04150); assay: GR-EFC Redistribution (AID 451; calls by dose curve; note: potency is the fitted concentration of half-maximal effect); conditions: CHO-K1 GR-EFC translocation, beta-gal luminescence, 2 h
Summary of the method: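 Translocation of GR-ED fusion to nuclear EA restores b-gal, read by luminescence after 1 h room-temperature detection. Engineered CHO-K1 biosensor cells, 1,000/well, exposed 2 h at 37 C to titrations up to 46 uM final.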

[7] = molecular target: Mitogen-activated protein kinase 10 (Mus musculus) (UniProt Q61831); assay: JNK3 AlphaScreen Assay (AID 530; active = well fitted curve in either direction with a large enough effect, not every such curve was filed as active;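 note: kinase came from lysate of stimulated human HepG2 cells; signal reports phosphorylation of biotinylated GST-cJun 1-79 at Ser73 with 10 µM ATP; % is set by controls: 0 for no effect and ±100 for the full control effect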); conditions: JNK3 lysate, c-Jun phosphorylation; series mostly up to 57.1 µM
Summary of the method: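 qHTS titrations with 15 min compound pre-incubation before adding ATP (10 uM final). Read-out: AlphaScreen of Ser73-phosphorylated biotin-GST-cJun using HepG2 lysate JNK3 activated by IL-1β and TNFα.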

[8] = molecular target: 3',5'-cyclic-AMP phosphodiesterase 4B (Homo sapiens) (UniProt Q07343); assay: qHTS Assay for Inhibitors of PDE-IV (AID 607; active = well fitted activation curve with a large enough effect in the main read-out, with a control signal flat, not every such curve was filed as active; note: % of control where 0% means no effect); conditions: HEK293 ACTOne CNG channel cells, membrane potential fluorescence; series mostly up to 22.9 µM
Chain of 3',5'-cyclic-AMP phosphodiesterase 4B (Homo sapiens) (Q07343 whole entry, looked up): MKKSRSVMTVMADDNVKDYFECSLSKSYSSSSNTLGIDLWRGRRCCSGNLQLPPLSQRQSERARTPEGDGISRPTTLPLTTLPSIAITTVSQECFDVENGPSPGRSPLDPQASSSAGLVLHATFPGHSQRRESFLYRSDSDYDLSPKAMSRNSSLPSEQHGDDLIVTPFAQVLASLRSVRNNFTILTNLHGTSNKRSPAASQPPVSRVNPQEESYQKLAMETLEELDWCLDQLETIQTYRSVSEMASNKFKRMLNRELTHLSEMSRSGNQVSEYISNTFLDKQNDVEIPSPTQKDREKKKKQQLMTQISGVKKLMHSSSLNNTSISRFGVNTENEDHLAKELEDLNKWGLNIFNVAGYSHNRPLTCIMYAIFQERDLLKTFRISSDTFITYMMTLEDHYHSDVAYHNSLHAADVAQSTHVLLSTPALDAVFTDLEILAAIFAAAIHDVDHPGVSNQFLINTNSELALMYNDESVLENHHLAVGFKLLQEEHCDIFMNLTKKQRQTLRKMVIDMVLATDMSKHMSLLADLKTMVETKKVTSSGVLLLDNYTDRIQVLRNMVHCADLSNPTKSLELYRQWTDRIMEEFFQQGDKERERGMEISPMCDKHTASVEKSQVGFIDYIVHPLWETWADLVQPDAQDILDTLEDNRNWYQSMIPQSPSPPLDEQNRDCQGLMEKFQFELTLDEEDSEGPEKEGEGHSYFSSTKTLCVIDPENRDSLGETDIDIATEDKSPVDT
Summary of the method: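 The readout is membrane depolarisation from a cAMP-sensing CNG channel, detected with a potential dye at ex 535/em 590. Cells were HEK293-derived (endogenous PDE-IV) at 1000 cells/well, titrated up to 22.9 uM final.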

[9] = molecular target: Guanine nucleotide-binding protein G(i) subunit alpha-1 (Homo sapiens) (UniProt P63096); assay: qHTS Assay for Inhibitors of RGS12 GoLoco Motif Activity (Green Fluorophore) (AID 879); conditions: Galphai1/FITC-RGS12 GoLoco peptide, fluorescence polarization; series mostly up to 57.1 µM;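 note: 0% = labeled peptide with Gαi1 and full inhibition = labeled peptide alone without protein; negative values mean loss of peptide binding seen as reduced polarization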
Chain of Guanine nucleotide-binding protein G(i) subunit alpha-1 (Homo sapiens) (P63096 whole entry, looked up): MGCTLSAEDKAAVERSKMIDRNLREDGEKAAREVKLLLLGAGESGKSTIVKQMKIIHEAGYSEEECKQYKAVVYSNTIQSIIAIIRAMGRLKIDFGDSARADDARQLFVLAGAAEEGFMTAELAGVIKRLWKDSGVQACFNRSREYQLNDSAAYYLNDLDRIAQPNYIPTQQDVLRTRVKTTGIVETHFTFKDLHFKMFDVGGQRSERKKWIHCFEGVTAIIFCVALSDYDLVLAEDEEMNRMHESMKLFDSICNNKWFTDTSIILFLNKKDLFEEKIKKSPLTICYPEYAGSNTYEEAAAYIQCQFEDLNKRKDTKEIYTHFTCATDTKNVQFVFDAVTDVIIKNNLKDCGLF
Summary of the method: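 A drop in FITC polarization marked displacement of the FITC-tagged RGS12 GoLoco peptide (10 nM) from Gαi1 (50 nM). Compounds were incubated 10 min at room temperature in Tris pH 7.5 buffer containing 150 mM NaCl, 0.1 mM GDP and 0.05% NP40; unlabeled peptide titration served as control.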

[10] = molecular target: Cytochrome P450 3A4 (Homo sapiens) (UniProt P08684); assay: qHTS Assay for Activators of Cytochrome P450 3A4 (AID 885); conditions: recombinant CYP3A4, Luciferin-PPXE luminescence, 60 min; series mostly up to 57.1 µM; note: nearly all actives have a fitted effect of over 65% in size
Chain of Cytochrome P450 3A4 (Homo sapiens) (P08684 whole entry, looked up): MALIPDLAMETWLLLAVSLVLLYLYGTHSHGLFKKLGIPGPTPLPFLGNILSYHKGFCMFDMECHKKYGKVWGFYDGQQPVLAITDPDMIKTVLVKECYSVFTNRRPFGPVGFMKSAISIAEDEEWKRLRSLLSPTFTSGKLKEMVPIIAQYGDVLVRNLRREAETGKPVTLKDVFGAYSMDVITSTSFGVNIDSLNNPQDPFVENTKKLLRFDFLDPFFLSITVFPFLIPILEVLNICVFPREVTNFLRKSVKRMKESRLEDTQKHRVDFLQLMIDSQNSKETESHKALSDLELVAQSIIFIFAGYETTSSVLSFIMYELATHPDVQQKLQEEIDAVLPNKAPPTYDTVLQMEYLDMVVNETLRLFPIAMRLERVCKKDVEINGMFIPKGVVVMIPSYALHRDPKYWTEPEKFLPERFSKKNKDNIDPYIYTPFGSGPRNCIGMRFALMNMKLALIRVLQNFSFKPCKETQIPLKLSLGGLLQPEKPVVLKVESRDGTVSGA
Summary of the method: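 Activators are scored by enhanced luminescence from CYP3A4 conversion of luciferin-PPXE (25uM, equal to KM) to luciferin, after 60 min at RT with an NADPH-regenerating system.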

[11] = qHTS Assay for Identification of Small Molecule Agonists for Thrombopoietin (TPO) Signaling Pathway (AID 917); conditions: TPO signaling pathway reporter cells, agonist qHTS; series mostly up to 38.5 µM; note: % is set by controls: 0 for no effect and ±100 for the full control effect
Summary of the method: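 Quantitative HTS for pathway activators: compounds were pin-transferred onto IL-3-starved Ba/F3 cells expressing human TPO receptor, TPO was added at its EC50 (26 pM final), and after 24 hrs at 37 C reporter luciferase was measured.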

[12] = molecular target: Muscarinic acetylcholine receptor M1 (Rattus norvegicus) (UniProt P08482); assay: qHTS Assay for Antagonists of Acetylcholine Muscarinic M1 Receptor: Measurement of IP-One Response (AID 944); conditions: CHO-M1 cells, IP-One HTRF, antagonist mode; series mostly up to 46.1 µM; note: nearly all actives have a fitted effect of over 75% in size
Chain of Muscarinic acetylcholine receptor M1 (Rattus norvegicus) (P08482 whole entry, looked up): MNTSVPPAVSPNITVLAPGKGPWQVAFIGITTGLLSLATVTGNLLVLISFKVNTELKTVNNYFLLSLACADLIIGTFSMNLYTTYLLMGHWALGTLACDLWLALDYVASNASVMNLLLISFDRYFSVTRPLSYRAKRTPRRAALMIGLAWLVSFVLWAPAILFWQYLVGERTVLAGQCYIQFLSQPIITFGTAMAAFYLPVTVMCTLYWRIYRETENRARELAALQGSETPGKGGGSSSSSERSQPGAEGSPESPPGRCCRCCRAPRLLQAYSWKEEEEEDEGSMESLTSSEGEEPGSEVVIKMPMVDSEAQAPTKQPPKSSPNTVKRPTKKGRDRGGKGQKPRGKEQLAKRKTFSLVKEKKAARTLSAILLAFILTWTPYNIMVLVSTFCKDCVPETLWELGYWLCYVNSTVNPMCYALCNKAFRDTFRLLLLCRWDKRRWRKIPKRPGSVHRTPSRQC
Summary of the method: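 IP1 accumulation measured via TR-FRET between d2-IP1 and Eu-cryptate anti-IP1 antibody after carbachol (200 nM, EC80) stimulation for 30 min; rat M1-transfected CHO cells received compound 10 min before agonist.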

[13] = molecular target: Pyruvate kinase (Leishmania mexicana) (UniProt Q27686); assay: qHTS Validation Assay for Inhibitors of Leishmania Mexicana Pyruvate Kinase (AID 945);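 note: 0% = DMSO only neutral control wells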; conditions: purified L. mexicana pyruvate kinase, enzyme activity, E451W mutant enzyme; series mostly up to 57.5 µM
Chain of Pyruvate kinase (Leishmania mexicana) (Q27686 2-499 E452W): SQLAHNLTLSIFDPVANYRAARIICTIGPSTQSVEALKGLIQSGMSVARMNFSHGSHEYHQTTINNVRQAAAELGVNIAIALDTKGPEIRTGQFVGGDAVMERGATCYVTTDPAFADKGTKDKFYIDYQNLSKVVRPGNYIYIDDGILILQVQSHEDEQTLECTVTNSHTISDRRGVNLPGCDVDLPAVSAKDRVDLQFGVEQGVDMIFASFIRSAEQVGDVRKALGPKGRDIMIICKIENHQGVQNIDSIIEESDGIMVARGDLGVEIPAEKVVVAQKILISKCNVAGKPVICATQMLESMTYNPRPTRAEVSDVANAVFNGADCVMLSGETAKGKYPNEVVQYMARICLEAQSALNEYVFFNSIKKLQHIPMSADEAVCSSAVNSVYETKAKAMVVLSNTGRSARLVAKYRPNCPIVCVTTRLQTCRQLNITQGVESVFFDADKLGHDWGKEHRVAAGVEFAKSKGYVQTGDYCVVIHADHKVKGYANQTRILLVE
Summary of the method: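 Purified LmPYK (E451W mutant, 0.2 nM) was incubated 1 h at room temperature with 0.5 mM PEP and 0.1 mM ADP in 50 mM imidazole pH 7.2, 50 mM KCl, 7 mM MgCl2; ATP formed was read by PKLight luminescence, normalized to DMSO wells.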

[14] = molecular target: Pyruvate kinase PKM (Homo sapiens) (UniProt P14618); assay: qHTS Assay for Activators of Human Muscle Pyruvate Kinase (AID 954; active = well fitted curve in the direction sought with a large enough effect, not every such curve was filed as active;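 note: 0% = uninhibited enzyme and -100% = no enzyme or full thiadiazolimine inhibition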); conditions: purified human muscle pyruvate kinase, luciferase-coupled luminescence, 1 h; series mostly up to 57.5 µM
Chain of Pyruvate kinase PKM (Homo sapiens) (P14618 whole entry, looked up): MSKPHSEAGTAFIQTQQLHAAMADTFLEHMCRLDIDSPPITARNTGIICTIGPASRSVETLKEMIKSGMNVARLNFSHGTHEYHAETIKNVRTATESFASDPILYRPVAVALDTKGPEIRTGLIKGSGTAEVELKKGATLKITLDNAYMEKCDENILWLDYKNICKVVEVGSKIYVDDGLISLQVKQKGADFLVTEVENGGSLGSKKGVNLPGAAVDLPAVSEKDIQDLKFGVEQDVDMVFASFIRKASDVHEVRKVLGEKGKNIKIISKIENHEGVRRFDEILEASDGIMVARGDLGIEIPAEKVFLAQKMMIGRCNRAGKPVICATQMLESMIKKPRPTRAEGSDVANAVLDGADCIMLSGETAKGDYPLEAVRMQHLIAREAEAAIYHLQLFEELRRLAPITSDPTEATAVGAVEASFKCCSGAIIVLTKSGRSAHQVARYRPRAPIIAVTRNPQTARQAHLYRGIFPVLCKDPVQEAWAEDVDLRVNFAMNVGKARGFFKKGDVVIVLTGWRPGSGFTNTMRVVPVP
Summary of the method: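 PKM2, human, >95% pure, 0.1 nM; PEP 0.5 mM (Km), ADP 0.1 mM; 50 mM imidazole pH 7.2, 50 mM KCl, 0.01% Tween 20, 0.05% BSA; 1 h RT; luciferase luminescence readout.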

[15] = molecular target: Alpha-galactosidase (Coffea arabica) (UniProt Q42656); assay: Counterscreen for Glucocerebrosidase Inhibitors: qHTS Assay for Coffee Bean alpha-Galactosidase at pH 4.5 (AID 957); conditions: purified coffee bean alpha-galactosidase, fluorogenic substrate; series mostly up to 76.9 µM;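 note: plate controls were enzyme alone for no effect and no enzyme for full effect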
Summary of the method: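 Fluorogenic qHTS at pH 4.5 (citrate buffer with Tween-20): 2 nM enzyme, 80 uM 4-MU-alpha-galactoside substrate, compound titrated 0.7 nM to 77 uM, 20 min room temperature. Glycine/NaOH stop; 4-MU read Ex 365/Em 440; Hill-equation AC50 against no-enzyme and enzyme controls.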

[16] = molecular target: Alpha-galactosidase A (Homo sapiens) (UniProt P06280); assay: Counterscreen for Glucocerebrosidase Inhibitors: qHTS Assay for Human alpha-Galactosidase at pH 4.5 (AID 992); conditions: purified enzyme, fluorogenic substrate; series mostly up to 76.9 µM; note: 0% is about no effect
Chain of Alpha-galactosidase A (Homo sapiens) (P06280 whole entry, looked up): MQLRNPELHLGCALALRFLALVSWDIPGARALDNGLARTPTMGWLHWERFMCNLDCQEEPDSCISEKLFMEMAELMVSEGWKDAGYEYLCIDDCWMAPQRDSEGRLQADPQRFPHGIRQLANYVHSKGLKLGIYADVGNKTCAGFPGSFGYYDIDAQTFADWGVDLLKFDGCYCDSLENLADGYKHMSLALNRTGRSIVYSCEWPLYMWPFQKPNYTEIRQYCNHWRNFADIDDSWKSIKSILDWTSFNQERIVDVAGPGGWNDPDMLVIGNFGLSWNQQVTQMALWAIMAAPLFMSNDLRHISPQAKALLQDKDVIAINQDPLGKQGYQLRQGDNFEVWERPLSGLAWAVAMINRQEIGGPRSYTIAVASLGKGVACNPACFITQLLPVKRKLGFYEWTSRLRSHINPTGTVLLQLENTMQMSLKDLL
Summary of the method: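 Fluorogenic 4-MU alpha-D-galactoside (80 uM) hydrolysis, 2 nM enzyme, pH 4.5 citrate buffer + 0.005% Tween-20; 20 min RT; NaOH/glycine pH 10 stop; Ex365/Em440. Compounds titrated 0.7 nM–77 uM; Hill-equation AC50.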

[17] = molecular target: alpha-glucosidase (Oryza sativa, rice) (UniProt Q653V4); assay: Counterscreen for Glucocerebrosidase Inhibitors: qHTS Assay for Rice alpha-Glucosidase at pH 5.0 (AID 997); conditions: rice alpha-glucosidase enzyme activity; series mostly up to 76.9 µM;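 note: 0% = full activity with enzyme and -100% = basal without enzyme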
Summary of the method: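 Endpoint fluorogenic assay at pH 5.0: compounds (0.7 nM to 77 uM) titrated against 4 nM rice enzyme and 400 uM 4-MU-alpha-glucoside for 20 min at room temperature; NaOH/glycine stop, read ex 365/em 440 nm, Hill-fitted AC50.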

[18] = molecular target: Alpha-galactosidase (Coffea arabica) (UniProt Q42656); assay: Counterscreen for Glucocerebrosidase Inhibitors: qHTS Assay for Coffee Bean alpha-Galactosidase at pH 5.9 (AID 998); conditions: coffee bean alpha-galactosidase enzyme assay; series mostly up to 76.9 µM;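 note: plate controls were uninhibited enzyme for no effect and no-enzyme basal signal for full effect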
Summary of the method: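 Fluorogenic 4-MU substrate hydrolysis, 80 uM substrate and 2 nM coffee bean alpha-galactosidase, pH 5.9 citrate buffer, 20 min at room temperature, then NaOH/glycine stop. Titration 0.7 nM–77 uM, normalized to no-enzyme and enzyme controls, AC50 via Hill equation.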

[19] = molecular target: Cytochrome P450 2D6 (Homo sapiens) (UniProt P10635); assay: qHTS Assay for Inhibitors and Substrates of Cytochrome P450 2D6 (AID 891); conditions: recombinant CYP2D6, luciferin-ME EGE luminescence; series mostly up to 11.4 µM;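 note: luciferin methyl ether substrate demethylated by CYP2D6 with NADPH regeneration; % is set by controls: 0 for no effect and ±100 for the full control effect; nearly all actives have a fitted effect of over 60% in size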
Summary of the method: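 Luminescent read-out of luciferin formed by 5 nM human CYP2D6 demethylating 30 uM Luciferin-ME EGE (Km level) over 60 min at room temperature after NADPH regeneration addition. Data normalized to full inhibition by 1.43 uM quinidine.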

C[C@@]12CC[C@H]3[C@@H](CC[C@@H]4C[C@H](O)CC[C@]43C)[C@H]1CC[C@H]2O
inactive: activity change, negative = inhibition [1] -12.3% [at 38 µM] | activity change, negative = inhibition [3] 6.96% [at 38 µM] | activity, negative = inhibition [4] 24.5% [at 38 µM] | Potency [5] > 46 µM | Potency [6] > 46 µM | Potency [7] | outcome [8] | outcome [9] | Potency [10] | outcome [11] | Potency [12] | outcome [13] | outcome [14] | outcome [15] | outcome [16] | outcome [17] | outcome [18]
active: Potency [2] 15.8 µM

CC(=O)c1c(O)c(C)c(O)c(Cc2c(O)c3c(c(C(=O)/C=C\c4ccccc4)c2O)OC(C)(C)C=C3)c1O
active: Potency [2] 12.6 µM and 31.6 µM
inactive: activity change, negative = inhibition [1] -26.6% [at 38 µM] | activity, negative = inhibition [4] -35.6% [at 38 µM] | Potency [5] > 46 µM | Potency [6] > 46 µM | Potency [7] | outcome [8] | outcome [9] | Potency [10] | Potency [19] | Potency [12] | outcome [13] | outcome [14] | outcome [15] | outcome [16] | outcome [17] | outcome [18]

N[C@H](Cn1cc(I)c(=O)[nH]c1=O)C(=O)O
inactive: activity change, negative = inhibition [1] 10.7% [at 38 µM] | Potency [2] | activity change, negative = inhibition [3] -6.62% [at 38 µM] | activity, negative = inhibition [4] -6.5% [at 38 µM] | Potency [6] > 46 µM | Potency [7] | outcome [8] | Potency [19]

CO[C@@H]1CC=C2CCN3CCC4=C(CC(=O)OC4)[C@]23C1
inactive: activity change, negative = inhibition [1] 6.22% [at 38 µM] | Potency [2] | activity change, negative = inhibition [3] -0.774% [at 38 µM] | activity, negative = inhibition [4] -4.68% [at 38 µM] | Potency [5] > 46 µM | Potency [6] > 46 µM | Potency [7] | outcome [8] | outcome [9] | Potency [10] | outcome [11] | Potency [12] | outcome [13] | outcome [14] | outcome [15] | outcome [16] | outcome [17] | outcome [18]

O=C(O)[C@H]1CCN1
inactive: activity change, negative = inhibition [1] -3.07% [at 38 µM] | Potency [2] | activity change, negative = inhibition [3] 0.684% [at 38 µM] | activity, negative = inhibition [4] 3.4% [at 38 µM] | Potency [5] > 46 µM | Potency [7] | outcome [8] | outcome [9] | outcome [11] | Potency [12] | outcome [13] | outcome [14] | outcome [15] | outcome [16] | outcome [17] | outcome [18]

C[C@@H]1O[C@H]1P(=O)(O)O
inactive: activity change, negative = inhibition [1] 0.559% [at 38 µM] | Potency [2] | activity change, negative = inhibition [3] 6.57% [at 38 µM] | activity, negative = inhibition [4] 22.2% [at 38 µM] | Potency [5] > 46 µM | Potency [6] > 46 µM | Potency [7] | outcome [8] | outcome [9] | outcome [11] | Potency [12] | outcome [13] | outcome [14] | outcome [15] | outcome [16] | outcome [17] | outcome [18]

COC(=O)[C@H](N)CCCN=C(N)N[N+](=O)[O-]
inactive: activity change, negative = inhibition [1] -2.03% [at 38 µM] | Potency [2] | activity change, negative = inhibition [3] 13% [at 38 µM] | activity, negative = inhibition [4] 3% [at 38 µM] | Potency [5] > 46 µM | Potency [6] > 46 µM | Potency [7] | outcome [8] | outcome [9] | outcome [11] | Potency [12] | outcome [13] | outcome [14] | outcome [15] | outcome [16] | outcome [17] | outcome [18]

COc1cc2c(cc1OC)[C@@]13CCN4C=C5CCO[C@H]6CC(=O)N2[C@@H]1[C@@H]6[C@H]5C[C@H]43
inactive: activity change, negative = inhibition [1] 4.45% | activity, negative = inhibition [4] 2.38% | outcome [8]
